Laboratory results taken from PubChem BioAssay AID488854 (National Center for Advancing Translational Sciences (NCATS), 2010).
Where “and” joins values, the source holds several entries; their conditions need not be identical. Equal values may be shown once. Inconclusive results are not listed. Calls of active or inactive are those of the source. Calls come from the whole dose curve; as a rule, active = well fitted activation curve with a large enough effect; inconclusive = small, poorly fitted or top-dose-only effect; inactive = no such curve, though single readings can be large or run the other way.

Molecular target: Lysosomal acid glucosylceramidase (Homo sapiens) (UniProt P04062)
Experiment: qHTS Assay for Inhibitors and Activators of N370S glucocerebrosidase as a Potential Chaperone Treatment of Gaucher Disease: Confirmation for Probe SAR
Conditions: N370S GC spleen homogenate, 4MU-glucoside fluorescence; series mostly up to 57.5 µM
From the text: NIH Chemical Genomics Center [NCGC] NIH Molecular Libraries Probe Production Centers Network [MLPCN] MLPCN Grant: MH086442-01 Assay Submitter (PI): Wei Zheng Glucocerebrosidase (GC) catalyzes the hydrolysis of beta-glucocerebroside to glucose and ceramide in lysosomes. Mutations in the glucocerebrosidase gene result in Gaucher disease, an autosomal recessive lysosomal storage disorder. Many of the mutations encountered in patients with Gaucher disease are missense alterations that may cause misfolding, decreased stability and/or mistrafficking of this lysosomal protein. […] These inhibitors include iminosugar analogs and three non-iminosugar inhibitors identified from a previous HTS of 62,000 compounds with the wild type recombinant enzyme. However, the enhancement of enzyme activity by the chaperone action of an enzyme inhibitor must be balanced against the direct inhibition of the enzyme. An enzyme activator could also function as a chaperone by binding to the enzyme and helping to correct its misfolding and mistrafficking. While activators for GC have not yet been identified, they may have better therapeutic potential than inhibitors. Therefore the discovery and development of chemical activators may provide a new strategy for the chaperone therapy. We have optimized a new assay using N370S mutant GC derived from the spleen of a Gaucher patient. […] In addition, the MLPCN compound library has expanded, which increases the chance of finding new and better probes.
NCGC Assay Protocol Summary: This is a fluorogenic enzyme assay with 4-methylumbelliferyl-beta-D-glucopyranoside as the substrate and N370S glucocerebrosidase from human spleen homogenate as the enzyme preparation. Upon the hydrolysis of this fluorogenic substrate, the resulting product, […] which can be detected by a standard fluorescence plate reader. Data were normalized to the controls for basal activity (without enzyme) and 100% activity (with enzyme). The AC50 values were determined from concentration-response data modeled with the standard Hill equation. Assay buffer: 50 mM citric acid (titrated with potassium phosphate to pH 5.0), 100 mM potassium chloride, 10 mM sodium chloride, 1 mM magnesium chloride, 0.01% Tween-20. 1536-well assay protocol: (1) Add 2 ul/well of spleen homogenate (27 ug final) (2) Add 23 nL compounds in DMSO solution. The final titration was 0.5 nM to 58 uM. (3) Add 2 ul of substrate (1 mM final) (4) Incubate at 37C for 40 min. (5) Add 2 ul stop solution (1M NaOH and 1M Glycine mixture, pH 10) (6) Detect the assay plate in a ViewLux plate reader (PerkinElmer) with Ex=365 nm and Em=440nm. Keywords: Glucocerebrosidase, beta-glucosidase, Gaucher Disease, pharmacological chaperone, chaperone therapy, high throughput screening, glucocerebrosidase inhibitor, MLSMR, MLSCN, NIH Roadmap, qHTS and NCGC

Chain of Lysosomal acid glucosylceramidase (Homo sapiens) (P04062 whole entry N409S): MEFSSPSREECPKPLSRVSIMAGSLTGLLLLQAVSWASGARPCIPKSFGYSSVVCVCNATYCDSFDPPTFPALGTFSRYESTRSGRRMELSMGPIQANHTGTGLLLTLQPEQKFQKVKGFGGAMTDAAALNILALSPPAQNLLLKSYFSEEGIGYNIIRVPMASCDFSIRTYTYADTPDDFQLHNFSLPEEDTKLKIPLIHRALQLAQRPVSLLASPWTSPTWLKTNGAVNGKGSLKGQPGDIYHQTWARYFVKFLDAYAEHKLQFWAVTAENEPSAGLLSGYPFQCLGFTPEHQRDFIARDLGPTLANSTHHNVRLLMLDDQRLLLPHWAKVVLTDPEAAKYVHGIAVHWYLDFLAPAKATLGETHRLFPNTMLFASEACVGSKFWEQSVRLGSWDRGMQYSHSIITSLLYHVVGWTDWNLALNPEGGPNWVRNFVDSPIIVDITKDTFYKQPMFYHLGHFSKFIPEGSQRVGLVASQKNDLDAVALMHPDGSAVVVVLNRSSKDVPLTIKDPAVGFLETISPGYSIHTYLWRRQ

Potency, inactive:
Cc1cc(C)n2ncc(C(=O)Nc3ccc(S(C)(=O)=O)cc3)c2n1, Cc1cc(C)n2ncc(C(=O)Nc3ccncc3)c2n1, Cc1cc(C)n2ncc(C(=O)N3CCCC3)c2n1, CC(=O)Nc1ccc(NC(=O)c2cnn3c(C)cc(C)nc23)cc1, Cc1cc(-c2ccccc2)n2ncc(C(=O)Nc3ccccc3Sc3ccccc3)c2n1, COc1ccc(NC(=O)c2cnn3c(-c4ccccc4)cc(C)nc23)cc1, Cc1cc(-c2ccccc2)n2ncc(C(=O)Nc3ccc(Cl)c(Cl)c3)c2n1, CCCCN(CCCNC(=S)NCCCc1cnc[nH]1)c1ccc(Br)cn1, CNC(=O)c1cnn2c(C)cc(C)nc12, OC[C@H]1CNC[C@@H](O)[C@@H]1O, Cc1cc(C)n2ncc(C(=O)NC(C)C)c2n1

Potency, active:
Cc1ccc(NC(=O)c2cnn3c(C)cc(C)nc23)c(C)c1 10.3 µM, CCc1ccc(NC(=O)c2cnn3c(C)cc(-c4ccccc4)nc23)cc1 13 µM, Cc1cc(-c2ccccc2)nc2c(C(=O)Nc3ccc4c(c3)CCC4)cnn12 8.19 µM, COc1ccc(NC(=O)c2cnn3c(C)cc(C)nc23)cc1 6.51 µM, COc1ccc(NC(=O)c2cnn3c(C)cc(C)nc23)cc1Cl 2.06 µM, CC(=O)c1cccc(NC(=O)c2cnn3c(C)cc(C)nc23)c1 25.9 µM, Cc1cc(C)n2ncc(C(=O)Nc3ccccc3)c2n1 5.17 µM, Cc1cc(C)n2ncc(C(=O)Nc3cc(Cl)cc(Cl)c3)c2n1 25.9 µM, C=C1C=C(C(F)F)n2ncc(C(=O)Nc3ccc(C(C)CC)cc3)c2N1 (stereo not given) 2.51 µM, O=C(Nc1ccc2c(c1)CCC2)c1cnn2c1NC(=C1CC1)C=C2C(F)F 3.98 µM, O=C(Nc1ccccc1Sc1ccccc1)c1cnn2c1NC(=C1CC1)C=C2C(F)F 4.61 µM, Cc1cc(C)n2ncc(C(=O)NC3CCC(C(C)(C)C)CC3)c2n1 (stereo not given) 8.19 µM and 1.63 µM, Cc1cc(-c2ccccc2)nc2c(C(=O)Nc3ccc(Cl)c(Cl)c3)cnn12 6.51 µM, Cc1cc(C)n2ncc(C(=O)Nc3ccc(Cl)c(Cl)c3)c2n1 3.66 µM, Cc1cc(C)n2ncc(C(=O)NCc3ccccc3)c2n1 32.6 µM, Cc1cc(C)n2ncc(C(=O)NC3CCCCC3)c2n1 13 µM, Cc1cc(C)n2ncc(C(=O)Nc3ccc(C)c(C)c3)c2n1 1.46 µM, Cc1cc(C)n2ncc(C(=O)Nc3cccc(C(F)(F)F)c3)c2n1 6.51 µM, CCc1ccc(NC(=O)c2cnn3c(C)cc(C)nc23)cc1 4.11 µM, Cc1cc(C)n2ncc(C(=O)Nc3ccc4c(c3)OCO4)c2n1 6.51 µM, O=C(NC1CCCCC1)c1cnn2c1NC(=C1CC1)C=C2C(F)F 12.6 µM, Cc1cc(C)n2ncc(C(=O)Nc3ccc4c(c3)CCC4)c2n1 3.26 µM, Cc1cc(C)n2ncc(C(=O)Nc3ccc(C(F)(F)F)cc3)c2n1 2.06 µM, Cc1cc(C)n2ncc(C(=O)NCc3ccco3)c2n1 41.1 µM, Cc1cc(C)n2ncc(C(=O)Nc3ccc(Br)cc3)c2n1 2.31 µM, Cc1cc(C)n2ncc(C(=O)Nc3ccccc3Sc3ccccc3)c2n1 18.3 µM, Cc1cc(C)n2ncc(C(=O)NCC(C)C)c2n1 25.9 µM, Cc1cc(C)n2ncc(C(=O)Nc3ccc4c(c3)OCCO4)c2n1 5.8 µM, O=C(Nc1ccccc1Sc1ccccc1)c1cnn2c1NC(=C1CC1)C=C2C(F)(F)F 14.1 µM
